Inconclusive results are not listed. Entries that show only a call come without a potency. The source made the active and inactive calls. Calls come from the whole dose curve; as a rule, active = well fitted inhibition curve with a large enough effect; inconclusive = small, poorly fitted or top-dose-only effect; inactive = no such curve, though single readings can be large or run the other way.
These molecules were tested against Papain (Carica papaya) (UniProt P00784) (assay: Primary qHTS assay for inhibitors of the protease papain (AID 1645873;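 note: papain turnover of Z-FR-AMC read as the AMC fluorescence gain over 10 min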)). Conditions: papain Z-FR-AMC cleavage, AMC fluorescence; series mostly up to 49.8 µM.
Potency is the fitted concentration of half-maximal effect.

Sequence of Papain (Carica papaya) (P00784 whole entry, looked up): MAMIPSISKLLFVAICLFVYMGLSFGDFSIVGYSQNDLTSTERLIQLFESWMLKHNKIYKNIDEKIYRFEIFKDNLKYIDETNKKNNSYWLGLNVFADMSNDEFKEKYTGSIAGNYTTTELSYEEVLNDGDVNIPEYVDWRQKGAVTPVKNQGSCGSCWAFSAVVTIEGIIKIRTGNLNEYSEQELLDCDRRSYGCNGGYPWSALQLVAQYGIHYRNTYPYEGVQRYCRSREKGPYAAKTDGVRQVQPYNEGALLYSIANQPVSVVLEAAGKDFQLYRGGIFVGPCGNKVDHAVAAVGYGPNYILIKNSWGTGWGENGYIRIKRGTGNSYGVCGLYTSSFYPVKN

SMILES	Potency
Oc1ccc(Cn2cc[nH]c2=S)cc1	inactive
NOCC(=O)O	inactive
NC1(C(=O)O)CCCCC1	inactive
Cc1ccccc1/C=C/C1=NCCN1	inactive
CCN(CC)CCCCCCCCOC(=O)c1cc(OC)c(OC)c(OC)c1	inactive
CC(=O)NCCc1c[nH]c2ccc(O)cc12	inactive
C[C@H]1CC2C3CCC4=CC(=O)C=C[C@]4(C)[C@@]3(Cl)[C@@H](O)C[C@]2(C)[C@@]1(O)C(=O)CO (stereo partly specified)	inactive
CC(C)[C@@H]1CC[C@@H](C)C[C@@H]1P(=O)(c1ccccc1)c1ccccc1	inactive
CN(C)C(=O)/N=N/C(=O)N(C)C	inactive
NC(N)=NC(N)=Nc1cccc(Cl)c1	inactive
c1ccc(CN2CCC3(CCCc4ccccc43)CC2)cc1	inactive
O=C(O)c1cc2cc(F)ccc2[nH]1	inactive
C=CCN1CCc2c(cc(O)c(O)c2Cl)C(c2ccccc2)C1 (stereo unspecified)	inactive
CCCn1c(=O)c2[nH]c(C3CCCC3)nc2n(CCC)c1=O	inactive
NC(=O)CNCCC(c1ccccc1)c1ccccc1	inactive
NCCC1CCCC(CCN)N1 (stereo unspecified)	inactive

SMILES	Potency
CNC(=O)c1cc2c(cn1)[nH]c1ccccc12	25.1 µM (active)
c1ccc2c(c1)CC(N1CCN(c3cccc4c3OCCO4)CC1)C2	inactive
O=c1ccc2c(OCCCCc3ccccc3)c3ccoc3cc2o1	inactive
Cn1c(=O)[nH]c2ncn(C)c2c1=O	inactive
Nc1nc2ccc(Cl)cc2c2nc(-c3ccco3)nn12	22.4 µM (active)
N#Cc1cc([N+](=O)[O-])c2sc(C(N)=O)[n+]([O-])c2c1	inactive
Cn1cc(C(=O)OCC2CCN(CCNS(C)(=O)=O)CC2)c2ccccc21	inactive
N#C/C(=C\c1ccc(O)c(O)c1)C(=O)NCCc1ccccc1	inactive
CCCN(CCc1ccccc1)C1CCc2c(O)cccc2C1 (stereo unspecified)	inactive
CN(C)CCC(c1ccc(Br)cc1)c1ccccn1 (stereo unspecified)	inactive
CCCCCCC(=O)OC1CC(C)(C)NC(C)(C)C1	inactive
c1ccc(C(NCc2cccnc2)(c2ccccc2)c2ccccc2)cc1	inactive
CN1C2CCC1CC(OC(c1ccccc1)c1ccccc1)C2 (stereo unspecified)	inactive
CN1CCCC1CCOC(C)(c1ccccc1)c1ccc(Cl)cc1 (stereo unspecified)	inactive
S=C(S)N1CCCC1	inactive
